# Data taken from PubChem BioAssay (NCATS).
# Where “and” joins values, the source holds several entries; their conditions need not be identical. Identical values can stand only once. Inconclusive results are not listed. Where a call stands in place of a potency, no number is given. Calls of active or inactive are those of the source. Calls come from the whole dose curve; as a rule, active = well fitted cell-killing curve with a large enough effect; inconclusive = small, poorly fitted or top-dose-only effect; inactive = no such curve, though single readings can be large or run the other way.
# Assay: qHTS of pediatric cancer cell lines to identify multiple opportunities for drug repurposing: Primary screen for Saos-2 cells (AID 1347097); note: nearly all actives have a fitted effect of over 40% in size
# Details: Saos-2 viability, CellTiter-Glo ATP luminescence, 48 h; series mostly up to 46 µM
# Source text: Drug repurposing or repositioning has been offered as a strategy for drug development in oncology programs. This approach has special potential for childhood cancers and other rare or orphan diseases, where the expected return on new drug development has been a disincentive to pharmaceuticals. […] In this project we exploit the poly-pharmacology of drugs to discover new indications via phenotypic screening of a panel of 19 well-characterized cell lines derived from solid tumors seen in children and adolescents. The goal is to identify approved drugs with previously unrecognized anticancer properties that has the potential to reveal new mechanisms and biological processes involved in carcinogenesis or drug resistance. We employed a titration-based paradigm (quantitative high-throughput screening or qHTS), where all compounds were tested at multiple concentrations for their effect on cell viability. Concentration-response curves (CRCs) were derived directly from the primary screen, and both potency and efficacy values were used to identify compounds with robust bioactivity profiles. We screened the NIH Chemical Genomics Center (NCGC) Pharmaceutical Collection (NPC) and Mechanism Interrogation Plate (MIPE) small molecule collections of approved and investigational compounds against these cell lines; and measured metabolically active cells after 48 hours of compound treatment as a proxy for cell viability. […] Assay Submitter: Nathalia J. Martinez, National Center for Advancing Translational Sciences, National Institutes of Health, Rockville, MD, USA; email: natalia.martinez@nih.gov Shen, M et al. Quantitative high-throughput phenotypic screening of pediatric cancer cell lines identifies multiple opportunities for drug repurposing. Oncotarget 2017 Dec 19;9(4):4758-4772. PMID 29435139.
# The cells were obtained from University of North Carolina (UNC), Pediatric Preclinical Testing Program (PPT), and Coriell Institute (CI). qHTS cell viability assay: Cells were assayed in growth media at a density of 500-1,000 cells/well. Five microliters of cells were dispensed into 1,536-well, white, solid-bottom, TC-treated plates (Greiner Bio One) using a multidrop dispenser and incubated at 37 degrees C, 5% CO2, under a humidified atmosphere for 5 hours. Twenty-three nanoliters of compounds and controls (neutral control DMSO or positive control bortezomib at final concentration of 2.3 µM) were subsequently transferred by Kalypsys pintool. For primary screens, the MIPE collection was tested at 11-point dilutions (final concentrations range from 0.78 nM to 46 µM) and the NPC collection at 8-point dilutions (final concentrations range from 0.59 nM to 46 µM). Compounds tested in follow-up screens were assayed at 11-point dilutions. Cells were incubated for 48 hours, followed by addition of 3 µL of CellTiter-Glo (Promega). After a 15 min incubation at room temperature, samples were analyzed for luminescence intensity using a ViewLux High-throughput CCD imager equipped with clear filters.
# Potency is the fitted concentration of half-maximal effect.
row,SMILES,Potency
1,Cc1ccccc1C(OCCN(C)C)c1ccccc1 (stereo not given),inactive
2,N=c1nc(N2CCCCC2)cc(N)n1O,inactive
3,COc1cc(Nc2ncc3c(n2)-c2ccc(Cl)cc2C(c2c(F)cccc2OC)=NC3)ccc1C(=O)O,4.69 µM (active)
4,O=C(O)[C@@H](c1ccc(OCc2ccc3ccccc3n2)cc1)C1CCCC1,inactive
5,Nc1ncnc2nc(-c3ccc(N4CCOCC4)nc3)cc(-c3cccc(Br)c3)c12,inactive
6,CCCS(=O)(=O)Nc1ccc(F)c(C(=O)c2c[nH]c3ncc(Cl)cc23)c1F,11.8 µM (active)
7,Cc1cc2c(C(C)C)c(O)c(O)c(C=O)c2c(O)c1-c1c(C)cc2c(C(C)C)c(O)c(O)c(C=O)c2c1O,8.41 µM (active) and 16.6 µM (active)
8,NC(=O)c1ccc(I)c([N+](=O)[O-])c1,inactive
9,Cc1ccc(-n2nc(C(C)(C)C)cc2NC(=O)Nc2ccc(OCCN3CCOCC3)c3ccccc23)cc1,inactive
10,O=C(NOC[C@H](O)CO)c1ccc(F)c(F)c1Nc1ccc(I)cc1F,inactive
11,O=c1[nH]cnc2[nH]ncc12,inactive
12,CCCc1nc2c(C)cc(-c3nc4ccccc4n3C)cc2n1Cc1ccc(-c2ccccc2C(=O)O)cc1,inactive
13,CC1(C)Cc2c(-c3ccccc3)c(-c3ccc(Cl)cc3)c(CC(=O)O)n2C1,33.2 µM (active)
14,CNCc1ccc(-c2[nH]c3cc(F)cc4c3c2CCNC4=O)cc1,inactive
15,CCC(C)(C)C(=O)O[C@H]1C[C@@H](C)C=C2C=C[C@H](C)[C@H](CC[C@@H]3C[C@@H](O)CC(=O)O3)[C@H]21,2.37 µM (active) and 2.96 µM (active)
16,CCC(=O)N[C@H]1CC[C@H](C(=O)N(C)c2ccc(-c3nc4ccccc4o3)cc2)C1,inactive
17,CC(c1cc2ccccc2s1)N(O)C(N)=O (stereo not given),inactive
18,Cc1cc([C@@H](C)Nc2ccccc2C(=O)O)c2nc(N3CCOCC3)cc(=O)n2c1,9.59 µM (active)
19,CCn1cc(C(=O)O)c(=O)c2cc(F)c(N3CCNC(C)C3)c(F)c21 (stereo not given),inactive
20,COc1ccc2c3n(c(=NC(=O)c4cccnc4)nc2c1OC)CCN3,1.18 µM (active)

row,SMILES,Potency
1,Cc1csc(NC(=O)c2sc3nc4c(c(C(F)(F)F)c3c2N)CCC4)n1,inactive
2,COc1ccc(C2=N[C@H](c3ccc(Cl)cc3)[C@H](c3ccc(Cl)cc3)N2C(=O)N2CCNC(=O)C2)c(OC(C)C)c1,23.5 µM (active)
3,Cc1cc2c(F)c(Oc3ncnn4cc(OC[C@@H](C)O)c(C)c34)ccc2[nH]1,18.7 µM (active)
4,CS(=O)(=O)c1cccc(CNc2nc(Nc3ccc4c(c3)CCC(=O)N4)ncc2C(F)(F)F)c1,16.6 µM (active)
5,CCc1cc(Nc2nccc(-c3c(-c4ccc(OC)c(C(=O)Nc5c(F)cccc5F)c4)nc4ccccn34)n2)c(OC)cc1N1CCC(N2CCN(S(C)(=O)=O)CC2)CC1,18.7 µM (active)
6,CC(C)(N)C(=O)N[C@H](COCc1ccccc1)C(=O)N1CCC2(CC1)CN(S(C)(=O)=O)c1ccccc12,inactive
7,O=c1n(CCCN2CCN(c3cccc(Cl)c3)CC2)nc2ccccn12,inactive
8,Cc1c(CCOc2ccc(C(=O)O)cc2)c2cc(Cl)ccc2n1C(c1ccccc1)c1ccccc1,inactive
9,CCOc1ccn(-c2ccc(F)cc2)c(=O)c1C(=O)Nc1ccc(Oc2ccnc(N)c2Cl)c(F)c1,16.6 µM (active)
10,NC(=O)c1ccc(-c2nc(-c3ccc4c(c3)OCCO4)c(-c3ccccn3)[nH]2)cc1,inactive
11,Nc1nccc(-c2ccc3noc(-c4ccc(Cl)cc4)c3c2)n1,inactive
12,O=C(O)COCCN1CCN(C(c2ccccc2)c2ccc(Cl)cc2)CC1 (stereo not given),inactive
13,CC1(C)SCCN(S(=O)(=O)c2ccc(OCC#CCO)cc2)[C@@H]1C(=O)NO,inactive
14,Cn1cnc([N+](=O)[O-])c1Sc1ncnc2nc[nH]c12,inactive
15,Cc1cnc(Nc2ccc(OCCN3CCCC3)cc2)nc1Nc1cccc(S(=O)(=O)NC(C)(C)C)c1,inactive
16,NCCc1ccc(O)c(O)c1,inactive
17,CC[C@H](Nc1ncnc2nc[nH]c12)c1nc2cccc(F)c2c(=O)n1-c1ccccc1,9.35 µM (active)
18,CNC[C@H](O)c1cccc(O)c1,inactive
19,NC(=O)c1ccc(-c2nc(-c3ccc4c(c3)OCO4)c(-c3ccccn3)[nH]2)cc1,inactive
20,O=C(O)CCc1ccc(NCc2cccc(Oc3ccccc3)c2)cc1,inactive
